Reference: PubChem BioAssay AID1159506 (National Center for Advancing Translational Sciences (NCATS), 2015)
In all, about 59,000 sequences were measured (the read-out: median about -0.00055, lowest 2% from about -2 on). The full list was thinned out, with the lowest values kept by preference.

test: Identification of proteins required for the processing of the EWS-FLI1 nascent transcript; conditions: TC32 Ewing sarcoma NR0B1-luc vs CMV-luc (EWS-FLI1 target promoter against control promoter), 48 h; screened at 20 nM (by protocol);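 note: robust z of luciferase light less the median z of siRNAs with the same seed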
How it was run: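 TC32 Ewing sarcoma cells carrying NR0B1-promoter or CMV-promoter luciferase reporters were reverse-transfected with single siRNAs at 20 nM, three per gene genome-wide. Luminescence was read after 48 h and normalized to non-targeting controls.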

| Sequence | seed-corrected z-score |
| --- | --- |
| UGAGUUUCGCGCUCUCUCC against SLC17A7 | -2.93 |
| UUAGCUGCAAUUGCCUUCU against ZWINT | -2.63 |
| UAUGGUAAUAGUCCUCCAG against FNDC9 | -0.0743 |
| AAUAAAGACGGAUUUAUUC against HTATIP2 | 0.204 |
| UGAAUUUCUCGAAUCUGUG against SF3B1 | -4.69 |
| UUCCUUGGGCCCUAUAUGU against FAM168A | -0.129 |
| UAUUCACCCAGAACUGUUG against CYP24A1 | 0.031 |
| GAUGUAGAAGCCAUAGUUC against NIPAL4 | 0.499 |
| AAAAGAACCUCCAACAAUC against COX16 | -2 |
| AUACUGGAUAUCAUAGUUC against ARG2 | -2.32 |
| UUCUUGAACUGUCUAAACC against CERKL | 0.919 |
| UAGCCGACAAAACAACAUC against HEATR1 | -0.424 |
| AGCUUGGAGAGUUUAGCCC against SLC46A1 | 0.256 |
| UGUGGAUUCGCAUUCGUGC against WNT10B | -0.172 |
| UAGGCAAACAUGCACCUGG against POLG | -0.765 |
| AUAGAUACCUAGGUCAACC against NEU3 | 0.24 |
| UCAUAGAAGAGGUCUGUCU against PHF5A | -2.2 |
| AAGUUGGUGAUUAAUCUCC against DERL2 | -0.311 |
| UGCGCGAUGAUGAGUACCG against ABCB9 | 0.705 |
| UUAGGCUUAUUUCCCGCUC against BTN3A2 | -0.656 |
| UUCUAUUUAGGAGAGCUUC against RPS16P10 | -1.32 |
| UUCUCCUUCAUCAAGUUCA against S100A7L2 | 0.705 |

| Sequence | seed-corrected z-score |
| --- | --- |
| UAUGUACAGAGACACCAGG against MC5R | -2.92 |
| AACUCUAUCUUGUAAAGGC against ZKSCAN3 | 0.0258 |
| UAUGUGGUUAGUCCGUGUG against GTF3C1 | 0.362 |
| UUCGCUGUCACUGUGGUUG against FAM134C | -1.48 |
| UCACUGUCAAUCAUGCGCU against CACNG1 | -1.04 |
| UCACGUUUCACCAAGAUGC against EIF4A3 | -2.2 |
| UUCUCAAUCAGCACGGCCC against GPX2 | -0.162 |
| UUAGUCCAGAGGUUUCAUC against PCAT18 | -0.77 |
| UUUCAGAGCCUUUCCCUGC against LTA | -0.389 |
| UUCUCUUCUUUAGUCAGUG against SKA2P1 | -2.33 |
| UUCUUCAUCAGAUGGUUCC against SF3B2 | -3.21 |
| UCAUGAUCUGCGAAGUUGG against CCDC75P1 | -2.24 |
| UACAUCUCCAGGGUCAGCG against CALY | -0.514 |
| UCGGUAUUCGAUGUGGUCC against CD177 | 1.39 |
| AUAUGCUUCACAGUUCUAG against MMP1 | -2.83 |
| UCGUGGUCUUCUAUUGUUC against GRB14 | -0.556 |
| AAUGUUAACGAUGAAGAAG against ADRB2 | 0.292 |
| UCUAUAUCUCCGUAAUUCC against TRRAP | -2.5 |
| UAAUGUACACCACAUUGGG against FAM198B | -2.46 |
| UCUGUUUUCAGGUGCAUCC against AHRR | -0.835 |
| UAGACGUGCACGAACACGC against MOB3A | -0.135 |
| UCCUUCACAAACAUGUCCC against SDK1 | 0.154 |

| Sequence | seed-corrected z-score |
| --- | --- |
| AUUCUUAAACGUGAUUUCC against NICN1 | 0.117 |
| UGACAAAUCACUGUAUGUC against ZIM2 | -0.582 |
| UCGUAGGCAAGGUAAGUAG against MUCL1 | -0.0888 |
| UUUUCGCUACUUGAGUUGC against SLC35F5 | -1.12 |
| UUAACUUUCUCGAUAGAAC against SLC45A2 | 0.853 |
| UCUGUUAAUGCUAUUCUCC against C2orf61 | 0.146 |
| UUCCUUUUGCGUCUGGAUC against ZC2HC1C | -1.55 |
| UCAUUGGAUUCCAAAAUCC against ADAM18 | 0.186 |
| UGCUGAAUAGGUCCAAUCC against HERPUD1 | -1.46 |
| UAGCUGUUCCUUGUAGUUG against NABP1 | 0.675 |
| UAUAAGUCUGGGAUAUCUG against CATSPERD | -0.549 |
| UUGAAGUUCAUUAGUCUCC against AK5 | -0.322 |
| UGUUGUUCAACAAAACCGC against KRT28 | 0.472 |
| AUCUGGUUCAUUACAGUAG against BSDC1 | -2.55 |
| AAACUAAUGAAAUAGUGCC against GPR39 | -0.0661 |
| UUCUUACACCUGACGAAGC against WNT5B | 0.217 |
| UGCCGAGAAGUUUGGCUCC against TPBGL | -0.407 |
| AAAGGCGUAGAGGAGCUGG against TRIB3 | -3.4 |
| UGCGAAUCUGCUAGGAUGC against GLTSCR1L | 0.0332 |
| AAAGAUAUCAGGCACCCAG against GABRR3 | 0.633 |
| UGUUGACUCACUGUAGGCU against LOC729683 | 0.842 |
| UCUCUUAUGCAGCUUGUGG against SPTBN4 | 0.43 |

| Sequence | seed-corrected z-score |
| --- | --- |
| AUAGAAUCUAGGGAAAUAG against HBD | 1.15 |
| UUGUCCUUCAGGAACACCG against EPB41L1 | 0.385 |
| UUUGAUUGAGGCAUAUGCG against REEP6 | 1.08 |
| UCCGGGUUCAGCAUGUCCA against ESPN | -0.679 |
| UAUAGGUCAGGCAACCUUG against ATP11AUN | -0.763 |
| UAUGUGCUUACUAGGGUCA against SSR3 | -0.244 |
| UAGAAUCCCACUGCGAUGC against TTYH3 | -0.966 |
| UCCGUUAUAAACAAACAGG against ITGA11 | -0.259 |
| ACAUAGGUUGGGUCGAUCC against XYLT2 | -1.65 |
| UAUAGUCUGCGUAGAGUUC against BSCL2 | 0.905 |
| UCUGAUUCCGCUUCUGAGC against SIGLEC10 | 0.63 |
| UUAUAAUCUACAUGCUUUC against MRPS18C | 0.39 |
| AAACUGACAAGUAGACUGG against ANKRD27 | -0.601 |
| UUCGAGAGACUGACAUGCG against SYT14P1 | -0.0146 |
| AUAGUCACAAAUGAAUCCG against PLS3 | 0.171 |
| UUUACGUCGUUCUUCUUCC against TXLNG | 0.0162 |
| AGCUGUUCAAUGUCAAAGC against INMT | -4.2 |
| UUGUUUGCAGGUUCUACUU against DDX19B | -0.121 |
| UUUAAGGGUAUUACGAGUG against GGPS1 | 0.153 |
